Among all 71,000 compounds or so, about 180 (0.25%) were called active. Calls come from the whole dose curve; as a rule, active = well fitted curve in the direction sought with a large enough effect; inconclusive = small, poorly fitted or top-dose-only effect; inactive = flat fitted curve, though single readings scatter. The entries come from a sample that favours actives as a whole. Entries that show only a call come without a potency.
What follows are molecules tested on DNA polymerase III holoenzyme (E. coli) (assay: qHTS Assay for Inhibitors of DNA Polymerase III Holoenzyme System). Conditions: reconstituted DNA polymerase III holoenzyme replication, biochemical; series mostly up to 57.1 µM.
Procedure: NIH Molecular Libraries Screening Centers Network [MLSCN]
NIH Chemical Genomics Center [NCGC]
Assay Provider: Charles McHenry, University of Colorado
E. coli DNA polymerase III holoenzyme complex was assayed for DNA production by fluorescent detection of the double-stranded DNA product with PicoGreen dye. The holoenzyme complex was reconstituted from the following purified protein components: DNA Polymerase III, beta subunit processivity factor, SSB single-stranded DNA binding protein, and Primase. Single-stranded, circular M13Gori was used as a substrate with dNTPs and NTPs also supplied to the substrate reagent. Compounds from the NCGC collection were incubated with the holoenzyme mixture for 15 min at room temperature to allow binding to occur, and then the reaction was started by the addition of substrate. After 30 min incubation at room temperature, PicoGreen solution containing EDTA was added to stop the reaction and to visualize the double-stranded DNA produced. Reaction progress was measured in a ViewLux CCD imager in fluorescence intensity mode by using 480 nm excitation and 540 nm emission filter set.
NCGC Assay Protocol Summary:
Buffer. 50 mM Hepes-KOH, pH 7.5, 5 % Glycerol, 0.02% NP40, 30 mM potassium;
glutamate, 1.5 mM Magnesium Acetate, 16 uM TCEP.
Buffer in columns 3 and 4 as negative control (no enzyme).
Substrate solution: 5 uM each dATP, dGTP, dCTP and TTP, 50 uM each GTP, CTP, UTP and 200 uM ATP, 1.4 nM M13gori (final concentrations).
Enzyme: 154 nM SSB, 2 nM Primase, 1 nM Beta, 0.35 nM Pol III (final concentrations).
PicoGreen/EDTA: 10 mM Tris-HCl, 10 mM EDTA, 5 uM PicoGreen (final concentrations).
Control titration: ChemBridge 5805060 (from 10 mM, then 1:2, in duplicate) was pin-transferred to upper half of column 2.
Three uL of holoenzyme mixture were dispensed to 1536-well Greiner black solid bottom plates. Compounds and controls (23 nL) were transferred via Kalypsys PinTool. The plates were incubated for 15 min at room temperature, and then 1 uL of substrate solution was added to start the reaction. After room temperature incubation for 35 minutes, 1 uL of PicoGreen solution was added to each well and the plates were read 480 nm excitation and 540 nm emission using ViewLux (Perkin-Elmer) High-throughput CCD imager and fluorescence protocol settings.
Keywords: NIH Roadmap, MLSCN, MLI, MLSMR, qHTS, NCGC, DNA Polymerase III, DNAPol3, DNAPoly3, DNA replication targets
Potency is the fitted concentration of half-maximal effect.

Row | SMILES | activity change, negative = inhibition | Potency
1 | CC(C)c1cc(CN(C)C)c(O)c(C(C)(C)C)c1 | -6.4% [at 11.4 µM] (inactive) | –
2 | O=C(Oc1ccc2c(c1)CN(Cc1ccccc1)CO2)c1ccccc1 | -3% [at 11.4 µM] (inactive) | –
3 | O=C(c1ccncc1)N1CCC2(CCN(Cc3cc(C(F)(F)F)cc(C(F)(F)F)c3)CC2)CC1 | inactive | –
4 | N#Cc1ccc(CN2CCCC3(CCN(C(=O)c4ccco4)CC3)C2)cc1 | inactive | –
5 | CC[C@]1([C@H]2O[C@@H]([C@@H]3O[C@](O)(CO)[C@@H](C)C[C@H]3C)C[C@H]2C)CC[C@@H]([C@]2(C)CC[C@@]3(C[C@@H](O)[C@@H](C)[C@@H]([C@H](C)[C@H](OC)[C@H](C)C(=O)O)O3)O2)O1 | inactive | –
6 | COCCNc1nc(-n2nc(C)cc2C)nc2sc3c(c12)CCCC3 | inactive | –
7 | N#Cc1c(N)sc2c1CCN(C(=O)OCc1ccccc1)C2 | inactive | –
8 | O=C(Nc1ccccc1C(=O)N1CCOCC1)C1CCC(=O)N1C1CCCC1 (centres undefined) | inactive | –
9 | Cc1c(-c2nn(C)c(=O)c3ccccc23)oc2ccc(F)cc2c1=O | inactive | –
10 | O=C(NCCCCO)C(F)(F)C(F)(F)C(F)(F)C(=O)NCCCCO | inactive | –
11 | Clc1ccc(C=Nc2ccc3c(c2)Cc2ccccc2-3)c(Cl)c1 | -10.3% [at 11.4 µM] (inactive) | –
12 | CCCCSc1nc2c(c(=O)n1CC)SC(C)C2 (centres undefined) | inactive | –
13 | O=C(CSc1nc(-c2ccco2)cc(C(F)(F)F)n1)N1CCc2ccccc2C1 | inactive | –
14 | Oc1ccc(O)c2c(O)cccc12 | – | 15.8 µM (active)
15 | O=C(O)C1=CCCN(CCON=C(c2ccccc2)c2ccccc2)C1 | inactive | –
16 | CCC1Oc2ccc(Cl)cc2N(CC(=O)O)C1=O (centres undefined) | inactive | –
17 | NCCNCC1CCNCC1 | -9.7% [at 11.4 µM] (inactive) | –
18 | O=C(O)c1c(Br)c(Br)c(Br)c(Br)c1C1c2ccc(O)cc2Oc2cc(O)ccc21 | – | 0.0251 µM (active)
19 | CC(C)C[C@@H](CC(=O)N[C@@H](CCC(=O)O)CC(=O)O)NC(=O)[C@@H]1CCCC[C@H]1NC(=O)C[C@@H](NC(=O)C[C@H](Cc1c[nH]c2ccccc12)NC(=O)[C@@H]1CCCC[C@H]1N)C(C)C | inactive | –
20 | O=C(Nc1ccon1)c1cccc(Cl)c1 | inactive | –
21 | N#Cc1ccccc1-c1ccc2ncnc(NCc3cccnc3)c2c1 | inactive | –
22 | CSc1ccc(S(=O)(=O)NCc2ccc(Cl)cc2)cc1 | inactive | –

Row | SMILES | activity change, negative = inhibition | Potency
23 | COC(=O)C1(Cc2ccccc2)C=C2C(=C(C)C(=O)C2C)CN1 (centres undefined) | inactive | –
24 | Cc1nc2cnc(N3CCN(C)CC3)nc2n(C[C@H]2CCCO2)c1=O | inactive | –
25 | Cc1cn(C2C=CC(CO)O2)c(=O)[nH]c1=O (centres undefined) | inactive | –
26 | CC1CCCC(C)N1CCCNC(=O)c1cc2c(=O)n(C)c3ccccc3c2n1C (centres undefined) | inactive | –
27 | N#CC1=C(N)Oc2cc(O)ccc2C1C1CCCCC1 (centres undefined) | inactive | –
28 | C/C=C/C=C/C(=O)O | inactive | –
29 | CCN1C(=O)/C(=C2\SC(N3CCCCC3)=NC2=O)c2ccccc21 | inactive | –
30 | O=c1cc(-c2ccc(O)c(O)c2)oc2cccc(O)c12 | inactive | –
31 | CC(C)c1nnc(NC(=O)C2CCCN2S(=O)(=O)c2ccc(Cl)cc2)s1 (centres undefined) | inactive | –
32 | COCCn1nnnc1C(c1ccccc1Cl)N1CCN(c2ccccc2OC)CC1 (centres undefined) | inactive | –
33 | COc1ccc(C)c(Cn2c(-c3nonc3N)nc3ccccc32)c1 | inactive | –
34 | COc1ccccc1CCn1c(=O)c(-c2cn(C)c3ccccc23)nc2cncnc21 | inactive | –
35 | Nc1nonc1C(=O)NCCc1ccccc1 | inactive | –
36 | C[N+](C)(CCCCCC[N+](C)(C)CCCN1C(=O)c2cccc3cccc(c23)C1=O)CCCN1C(=O)c2cccc3cccc(c23)C1=O | – | 15.8 µM (active)
37 | CCOc1ccc(CCNC(=O)C2CCN(c3ccc(N4CCOCC4)nn3)CC2)cc1OCC | inactive | –
38 | CS(=O)(=O)Nc1cccc(-c2cncnc2Nc2ccccc2)c1 | inactive | –
39 | CCOC(=O)C1Cn2c(nc3c(c2=O)C(C)(CC)Cc2ccccc2-3)S1 (centres undefined) | inactive | –
40 | O=C1c2cccc3cccc(c23)N1CN1CCN(c2ccccn2)CC1 | inactive | –
41 | COCCCNC(=O)c1ccc(CNS(=O)(=O)c2ccc(NC(C)=O)cc2)cc1 | inactive | –
42 | OCCN1CCN(CC/C=C2\c3ccccc3Sc3ccc(C(F)(F)F)cc32)CC1 | inactive | –
43 | COc1ccc(OCC(=O)N2CCN(C(=O)c3cccs3)CC2)cc1 | inactive | –
44 | COc1ccccc1-c1c(C)nn2c(C)c(C(C)=O)cnc12 | inactive | –

— PubChem BioAssay AID603 (National Center for Advancing Translational Sciences (NCATS), 2007)
